Test results from PubChem BioAssay AID588856 (National Center for Advancing Translational Sciences (NCATS), 2011).
Out of some 410,000 compounds screened, about 3,100 (0.76%) were called active. Where a call stands in place of a potency, no number is given. The call rests on the fitted dose curve; in most records, active means well fitted cell-killing curve with a large enough effect; inactive means no such curve, though single readings can be large or run the other way. The full list was thinned out, with actives kept by preference.

Test: qHTS for Inhibitors of TGF-b: Cytotox Counterscreen
Settings: HepG2 CAGA-GFP viability, ATP luminescence, 18 h; series mostly up to 46.1 µM
Summary of the method: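 HepG2 CAGA-GFP cells (1000/well, DMEM with 1% FBS) received compound, then TGF-beta at 500 pg/mL final, and were incubated 18 hours at 37 degrees C. Viability was read by CellTiter-Glo luminescence. Media-only wells were set as complete cell-killing and DMSO as no toxicity.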
Potency means the concentration at half of the fitted maximal effect.

Row | SMILES | Potency
1 | O=C(CSc1nc(Nc2ccc(F)c(F)c2)c2ccccc2n1)c1ccc(Cl)cc1 | inactive
2 | Cc1ccc(C)c(N2CCN(CCCNC(=O)Nc3ccc(Cl)cc3)CC2)c1 | 10 µM (active)
3 | COc1ccc(CCNCc2c(-c3ccccc3)n(C)c3ccccc23)cc1 | 12.6 µM (active)
4 | CCOC(=O)c1c(NC(=O)C(C)Sc2c[nH]c3ccccc23)sc2c1CCC2 (stereo unspecified) | 25.1 µM (active)
5 | Cc1cccnc1C(NC(=O)C1CCN(Cc2ccc(Cl)c(Cl)c2)CC1)c1ccc(Cl)cc1 (stereo unspecified) | inactive
6 | Cc1ccc2oc(C(=O)Nc3ccc(S(=O)(=O)N4CCCCCC4)cc3)cc(=O)c2c1 | inactive
7 | CCOC(=O)c1c(C)[nH]c(C)c1S(=O)(=O)N(C)CC(=O)N1CCN(c2ccccc2)CC1 | inactive
8 | Cc1ccc(Cl)cc1NC(=O)/C(C#N)=C\c1cn(Cc2ccc(F)cc2)c2ccccc12 | inactive
9 | COc1cccc(CNCCc2c[nH]c3ccccc23)c1OCc1ccccc1F | 17.8 µM (active)
10 | O=C(NC1(C(F)(F)F)N=C(c2ccccc2)N(C2CCCCC2)C1=O)c1ccccc1F (stereo unspecified) | inactive
11 | COc1ccc(-c2nc(=N)sn2-c2ccccc2)cc1 | inactive
12 | O=C1CCC[C@@H]2C[C@@]3(C[C@@H]4CCN1[C@H]24)Nc1ccccc1NC3=NCc1ccccc1 | inactive
13 | CCN(CC)c1nc(C#N)nc(OC)n1 | inactive
14 | O=c1cc2nc(-c3ccccc3)nc(SCCOc3ccc(Cl)cc3)n2[nH]1 | inactive
15 | Cc1ccccc1CN1CCC(C(=O)Nc2ccc(Oc3cccnc3)cc2)CC1 | inactive
16 | O=C(Nc1ccccc1Cl)/C(Cl)=C(\Cl)S(=O)c1ccccc1 (stereo unspecified) | 3.55 µM (active)
17 | COC(=O)c1sc(-c2ccc(C(C)(C)C)cc2)cc1NC(=O)/C=C/C(=O)O | 7.08 µM (active)
18 | CC1CCC2(CC1)N=C(c1ccccc1)C(=O)N2CC(=O)Nc1ccc(F)c(Cl)c1 (stereo unspecified) | inactive
19 | Nc1c(C(=O)O)cnn1-c1ccccc1 | 11.2 µM (active)
20 | Cc1cccc(-c2nc(SCc3ccc(Br)cc3)n3[nH]c(=O)cc3n2)c1 | inactive
21 | O=C(Cn1cc(/C=N/NC(=O)c2cccc(C(F)(F)F)c2)c2ccccc21)Nc1ccc(F)cc1 | inactive

Row | SMILES | Potency
22 | COc1ccc(NC(=O)Nc2cccc(-c3noc(C)n3)c2)cc1 | inactive
23 | C=CCNC(=S)N1CCN(CCN=Cc2c(C)[nH]n(-c3ccc([N+](=O)[O-])cc3)c2=O)CC1 | inactive
24 | Cc1ccc(S(=O)(=O)CCC(=O)OCc2ccccc2)cc1 | inactive
25 | CCCN1CCC(=O)N(C(CSc2ccc(OC)cc2)Cc2ccccc2)CC1 (stereo unspecified) | inactive
26 | CCOc1ccc(OCC)c(NC(=O)CN(c2ccc(C)cc2)S(=O)(=O)c2c(C)n[nH]c2C)c1 | 12.6 µM (active)
27 | COC(=O)c1ccc(-c2noc(CN(Cc3ccccn3)CC3CCCO3)n2)cc1 (stereo unspecified) | inactive
28 | COc1ccc(C(=O)Nc2ccccc2C(=O)N/N=C/c2ccc(O)c(OC)c2)cc1 | 3.55 µM (active)
29 | COc1ccc(C2CC(c3cccc(OC)c3)=NN2c2ccc(S(N)(=O)=O)cc2)cc1 (stereo unspecified) | inactive
30 | Cc1ccc(CNC(=O)C2(C(F)(F)F)C/C(=C\CCO)CCCO2)o1 (stereo unspecified) | inactive
31 | CCOCCn1ccc2c(OCC(=O)NCc3ccc(C)cc3)cccc2c1=O | inactive
32 | CC(=O)c1c(C)n(S(=O)(=O)c2ccc(Cl)cc2)c2ccc(NS(=O)(=O)c3ccc(Cl)cc3)cc12 | inactive
33 | COc1cccc(CNCCSc2nnnn2C)c1OCc1ccccc1Cl | inactive
34 | OCCNc1ncnc2oc(-c3ccco3)c(-c3ccco3)c12 | inactive
35 | CCn1c2ccccc2c2cc(NC(=O)COc3ccc(C)cc3C)ccc21 | inactive
36 | COc1ccc(CC(N)c2csc(NC(=O)NC(c3ccccc3)c3ccccc3)n2)cc1 (stereo unspecified) | 12.6 µM (active)
37 | COc1ccccc1N1CCN(c2ccc(=O)n(CC(=O)NCc3ccc(OC(C)C)cc3)n2)CC1 | inactive
38 | Cc1cc(C)cc(OC(C)C(=O)Nc2nc3c(s2)CCCC3)c1 (stereo unspecified) | inactive
39 | Cc1oc2ccc(O)c(CN3CCCCC3)c2c1C(=O)Nc1cccc(C(F)(F)F)c1 | inactive
40 | CSc1nc(Nc2ccc(F)cc2)cc(-c2ccccc2)n1 | inactive
41 | O=C(O)C1CC=CC2CCN(C3CCCCC3)C(=O)C21 (stereo unspecified) | inactive
42 | O=C(CCS(=O)(=O)c1ccccc1)N(Cc1cccnc1)c1nc2c(F)cccc2s1 | 7.94 µM (active)

Row | SMILES | Potency
43 | COc1cc(Cl)ccc1Nc1ncc(C(=O)N2CCN(c3ccccc3OC)CC2)c2ccccc12 | inactive
44 | CCC(=O)c1ccc(N2CCN(C(=O)c3cc([N+](=O)[O-])ccc3F)CC2)c(F)c1 | inactive
45 | Brc1ccc2c(c1)NC(c1cccnc1)=NC(c1ccccc1)=N2 | inactive
46 | CC(C)(C)c1cc(C(=O)NN)n(Cc2ccc(Cl)cc2Cl)n1 | 12.6 µM (active)
47 | COc1ccc(CN2CCC(=O)c3ccccc3S2(=O)=O)cc1 | inactive
48 | O=C(Nc1ccc(S(=O)(=O)N2CCC(c3nc4ccccc4s3)CC2)cc1)c1ccccc1F | inactive
49 | CCN1CCN(c2ccc(/C=C/c3ccnc4ccccc34)cc2)CC1 | inactive
50 | CCN(CC)/[N+]([O-])=N/OCOC(=O)Cc1c(C)n(C(=O)c2ccc(Cl)cc2)c2ccc(OC)cc12 | inactive
51 | CC(C)C(=O)NC(NC(=S)NC1CCS(=O)(=O)C1)C(Cl)(Cl)Cl (stereo unspecified) | inactive
52 | O=C(NC1CCCCC1)C1CCC(CNS(=O)(=O)c2ccccc2)CC1 (stereo unspecified) | inactive
53 | Cc1onc(C(=O)Nc2ccc3c(c2)OCO3)c1[N+](=O)[O-] | inactive
54 | Cc1ccc(Cn2cnc3c(cnn3C(C)(C)C)c2=O)c(F)c1 | inactive
55 | CCc1ccc(C(CNc2nc(C(F)(F)F)nc3ccccc23)N(C)C)cc1 (stereo unspecified) | 20 µM (active)
56 | CC(C)(C)c1ccc(S(=O)(=O)Nc2ccc(O)c(Sc3nc4ccccc4s3)c2)cc1 | inactive
57 | O=C(Nc1ccccc1C(F)(F)F)c1nc(S(=O)(=O)Cc2ccccc2F)ncc1Cl | inactive
58 | O=C(CCSc1ccccc1)N1CCN(c2ccccc2F)CC1 | inactive
59 | CNC(=O)[C@]1(C(F)(F)F)C[C@H](CCc2ccccc2)CCCO1 | inactive
60 | COc1ccc(-c2nc3ccc(C(=O)NCc4ccc(C)cc4)cc3nc2-c2ccc(OC)cc2)cc1 | inactive
61 | O=C1Nc2cc(C(=O)N3CCC(N4CCCCC4)CC3)ccc2S/C1=C\c1ccccc1 | inactive
